PolyA inh = yeast polyadenylation inhibition. S. cerevisiae SKY197-pL101 polyadenylation reporter, beta-gal luminescence; efflux-impaired pdr1/pdr3 knockout yeast; score 100 = 6 SD above DMSO. activity score, % at 12 µM. hit rate 0.02% among 300,000. AID 1875;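 active = lowest replicate activity score at least 50, where 100 means six control SD above control mean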;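 note: yeast exposed to compound for 9 h at 30 °C; higher score means more reporter readthrough which indicates perturbed polyadenylation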
JMJD2C inh = human JMJD2C demethylase inhibition | Q9H3R0 | GST-JMJD2C(1-420) H3K9me3 demethylation, DELFIA europium | inhibition, % at 2.35 µM | hit rate 0.069% among 330,000 | AID 2099;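 active = more than half of a compound's replicate wells show inhibition beyond 50%, single wells judged on their own value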;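 note: signal counts dimethyl H3K9 product captured on neutravidin plate; 0% = median of DMSO wells and 100% = 0.3 times that DMSO median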
PKA-R2B act = PKA-R2B complex activation. P22694+P31323. PKA-R2B holoenzyme dissociation, Cy5-IP20 fluorescence polarization; R2B truncated from residue 108, S112A mutant; 0% DMSO only, 100% 113 µM cGMP. activation, % at 11.4 µM. hit rate 0.079% among 340,000. AID 504700;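 active = activation above a cutoff set at the mean over all compounds plus 3 SD, cut at about 18% in these data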;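 note: higher means more holoenzyme dissociation and a rise in polarization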
Target sequence (P31323 whole entry, looked up, other chains not shown, the tested form may be a part): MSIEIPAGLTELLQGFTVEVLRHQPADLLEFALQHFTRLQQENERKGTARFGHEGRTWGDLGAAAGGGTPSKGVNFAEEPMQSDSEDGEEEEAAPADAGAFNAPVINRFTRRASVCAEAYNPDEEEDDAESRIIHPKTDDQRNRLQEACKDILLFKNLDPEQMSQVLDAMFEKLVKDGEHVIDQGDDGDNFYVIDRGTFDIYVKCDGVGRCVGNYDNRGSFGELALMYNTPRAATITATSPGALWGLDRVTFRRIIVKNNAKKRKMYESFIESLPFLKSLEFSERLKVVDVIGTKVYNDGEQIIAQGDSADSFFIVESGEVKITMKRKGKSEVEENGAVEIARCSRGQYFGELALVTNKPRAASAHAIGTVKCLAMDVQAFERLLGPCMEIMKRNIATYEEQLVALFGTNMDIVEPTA
PKA-R1A act = activates the PKA-R1A holoenzyme complex | PKA-R1A dissociation, Cy5-IP20 fluorescence polarization; scaled: DMSO 0%, 113 µM cGMP 100% | activation, % at 11.4 µM | hit rate 0.083% among 340,000;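 active = percent activation above the mean of all tested compounds plus 3 SD, cut at about 19% in these data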;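 note: higher means more PKAc released from R1A so a rise in polarization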
Yeast superoxide = caloric restriction mimetics inhibiting age-related superoxide in yeast; hit rate 0.18% among 330,000; superoxide response (% of plate mean), % at 10 µM; S. cerevisiae aged cells, superoxide DHE fluorescence; hits give low values; AID 2690;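 active = superoxide response under a set limit, about three screen SD below normal, cut at about 65% in these data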;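 note: yeast aged for seven days with compound at 30 °C before DHE staining; 100% = average MFI of all compound-treated wells on the plate with controls excluded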
V-ATPase pHluor = yeast V-ATPase proton transport regulation by pHLuorin. AID 504577. S. cerevisiae, pHLuorin cytosolic pH fluorescence. hit rate 0.37% among 350,000. response, % at 10 µM; in the data active = response mostly above about 7.3%, no sharp cut-off; inactive = mostly below about 5.4%; note: actives read high
CR mimetic CP = yeast aging superoxide inhibition, cherry pick confirmation; shares compounds with Yeast superoxide; S. cerevisiae aging, superoxide DHE fluorescence; hits give low values; superoxide response (% of plate), % at 10 µM; hit rate 1% among 850; AID 434994;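 active = superoxide signal below 65% of the plate average of sample wells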;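 note: cells aged with compound for 7 days at 30 degrees C before staining; 100% equals mean DHE fluorescence of all compound wells on the plate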
DHE fluor count = DHE fluorescence interference, counter-screen artifact; AID 435000; shares compounds with Yeast superoxide; fluorescence response, % at 10 µM; 850 tested, under 10 active; S. cerevisiae BY4741, flow cytometry; hits give low values;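 active = fluorescence response below 15%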;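 note: percent of the mean fluorescence averaged over all compound wells on the plate; lower means stronger quenching of DHE signal or ROS scavenging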
The depositor's hits bear a star. The list is not random: actives were taken first. Their share in the collection is about 0.78%.

For O=C(Nc1ccc2ccccc2c1)c1ccc(Cl)cc1Cl the results were PolyA inh -0.3, JMJD2C inh -11.9, PKA-R2B act -5.1, PKA-R1A act 8.5, Yeast superoxide 49.5*, V-ATPase pHluor -1.2, CR mimetic CP 94.9 and DHE fluor count 100.0.
Screening CC(C)Oc1ccc(C(=O)N2CCN(C(=O)c3ccco3)CC2)cc1 returned PolyA inh 15.8, JMJD2C inh -2.3, PKA-R2B act -2.8, PKA-R1A act 1.5, Yeast superoxide 94.5 and V-ATPase pHluor -1.4.
For COc1ccc(C(=O)NCCN2C(=O)S/C(=C\c3cccnc3)C2=O)cc1[N+](=O)[O-] the results were PolyA inh -18.8, JMJD2C inh 5.1, PKA-R2B act -1.8, PKA-R1A act 3.4, Yeast superoxide 121.6 and V-ATPase pHluor -1.8.
Screening C=C1C(C(=O)N2CCOCC2)C1C(=O)N1CCOCC1 (stereo not given) returned PolyA inh 11.8, JMJD2C inh -2.2, PKA-R2B act -11.6, PKA-R1A act 1.9, Yeast superoxide 102.7 and V-ATPase pHluor 2.7.
Screening CCOC(=O)c1c(NC(=O)CSc2nnnn2-c2ccccc2)sc2c1CC(C)(C)NC2(C)C returned PolyA inh 6.6, JMJD2C inh -7.6, PKA-R2B act 3.7, PKA-R1A act -0.8, Yeast superoxide 62.1*, V-ATPase pHluor 3.2, CR mimetic CP 106.4 and DHE fluor count 105.9.
Screening COc1c(O)c(=O)n2c3ccccc3c3ccnc1c32 returned PolyA inh 6.6, JMJD2C inh inconclusive, PKA-R2B act 1.0, PKA-R1A act -7.5, Yeast superoxide 62.4*, V-ATPase pHluor -3.2, CR mimetic CP 88.6 and DHE fluor count 95.2.
Cc1ccc(-c2cn(-c3ccccc3)c(SCC(=O)NC3CCS(=O)(=O)C3)n2)cc1C (stereo not given) was read as PolyA inh 16.2, JMJD2C inh -8.9, PKA-R2B act 1.5, PKA-R1A act -7.8, Yeast superoxide 100.4 and V-ATPase pHluor -1.6.
C#CCOCCOCCOCCNc1nc(N2CCN(C(=O)[C@H](CCCCN)n3cc(CN)nn3)CC2)nc(N2CCN(C(=O)[C@H](CCC(=O)O)n3cc([C@@H](N)CCCCN)nn3)CC2)n1 was read as JMJD2C inh 12.1, PKA-R2B act -0.6, PKA-R1A act -1.7, Yeast superoxide 110.9 and V-ATPase pHluor -6.1.
`C=CCn1c(SCC(=O)Nc2cc(NC(C)=O)ccc2OC)nnc1-c1cccnc1` gave PolyA inh 0.2, JMJD2C inh 6.2, PKA-R2B act 2.7, PKA-R1A act -6.5, Yeast superoxide 105.0, V-ATPase pHluor 2.5, CR mimetic CP 93.9 and DHE fluor count 94.1.
For COc1ccc(CN(CCC#N)C(=S)NC(=O)c2ccccc2)cc1 the results were PolyA inh -7.5, JMJD2C inh 4.9, PKA-R2B act 3.9, PKA-R1A act -1.6, Yeast superoxide 96.0 and V-ATPase pHluor 4.8.
For O=c1c(Cl)c(O)c2cccc3c4ccccc4n1c23 the results were PolyA inh -7.9, JMJD2C inh -1.4, PKA-R2B act -3.1, PKA-R1A act 7.9, Yeast superoxide 143.6 and V-ATPase pHluor -4.5.
Screening CN(C(=O)Nc1cccc(C(F)(F)F)c1)C1CCCCC1 returned PolyA inh 4.3, JMJD2C inh 18.0, PKA-R2B act -4.2, PKA-R1A act 0.3, Yeast superoxide 53.8*, V-ATPase pHluor -4.3, CR mimetic CP 91.1 and DHE fluor count 102.9.
Cc1ccc(NC(=O)c2sc3nc(C)cc(C)c3c2N)cc1 was read as PolyA inh -17.7, JMJD2C inh 2.7, PKA-R2B act 7.5, PKA-R1A act -14.4, Yeast superoxide 56.4*, V-ATPase pHluor 8.0, CR mimetic CP 104.0 and DHE fluor count 100.4.
`COC(=O)CSc1nnc(-c2ccc(OC)c(OC)c2)o1` gave PolyA inh 17.3, JMJD2C inh -5.1, PKA-R2B act 5.3, PKA-R1A act 7.4, Yeast superoxide 95.5, V-ATPase pHluor 1.9, CR mimetic CP 112.7 and DHE fluor count 102.1.
Screening Cc1ccc(OCC(=O)N(C)C2CCCCC2)c([N+](=O)[O-])n1 returned JMJD2C inh -1.1, PKA-R2B act -0.7, PKA-R1A act 1.1, Yeast superoxide 98.0 and V-ATPase pHluor -4.8.
Screening O=C(NCCCNC(=O)c1ccccn1)c1ccc(F)cc1 returned PolyA inh -12.0, JMJD2C inh -25.3, PKA-R2B act 4.9, PKA-R1A act 0.3, Yeast superoxide 96.1 and V-ATPase pHluor -1.1.
`O=C(c1ccc(OC2CCN(Cc3ccccc3OC(F)F)CC2)cc1)N1CCCC1` gave PolyA inh 3.3, JMJD2C inh 1.0, PKA-R2B act 3.7, PKA-R1A act 2.0, Yeast superoxide 109.9 and V-ATPase pHluor 2.4.
For COc1cc(/C=C2\CC(C(C)(C)C)C/C(=C\c3cc(OC)c(OC)c(OC)c3)C2=O)cc(OC)c1OC (stereo not given) the results were PolyA inh -15.0, JMJD2C inh 7.6, PKA-R2B act 4.6, PKA-R1A act 13.1, Yeast superoxide 56.6*, V-ATPase pHluor -1.0, CR mimetic CP 95.0 and DHE fluor count 90.5.
Screening CCC(=Nc1ccccc1O)C1=C(O)CC(c2ccccc2)CC1=O (stereo not given) returned PolyA inh 5.8, JMJD2C inh -7.4, PKA-R2B act 4.3, PKA-R1A act -8.4, Yeast superoxide 61.6*, V-ATPase pHluor 1.2, CR mimetic CP 69.8 and DHE fluor count 97.9.
Screening COc1ccccc1N1CCN(C(=O)C2CCN(S(=O)(=O)c3ccc4c(c3)CC(C)N4C(C)=O)CC2)CC1 (stereo not given) returned PolyA inh 8.2, JMJD2C inh 65.0, PKA-R2B act 6.1, PKA-R1A act -4.1, Yeast superoxide 102.4 and V-ATPase pHluor -0.3.
Screening Cc1ccc(S(=O)(=O)N(C)c2ccc(N)cc2)cc1 returned PolyA inh -2.2, JMJD2C inh 2.3, PKA-R2B act -3.0, PKA-R1A act 5.9, Yeast superoxide 92.5, V-ATPase pHluor -2.6, CR mimetic CP 107.4 and DHE fluor count 103.7.
Screening O=C(CN1CCN(c2ccccn2)CC1)Nc1cccc(Br)c1 returned PolyA inh -7.7, JMJD2C inh -3.8, PKA-R2B act -7.2, PKA-R1A act -2.2, Yeast superoxide 101.8, V-ATPase pHluor -2.3, CR mimetic CP 92.1 and DHE fluor count 102.1.
